An excerpt weighted towards active compounds, which were near 4% of everything screened.
GDH-TPI counter-1 = inhibits GDH-TPI coupling enzymes, artifact for Mtb FBA screen; GDH-TPI coupled enzyme counterscreen, NADH absorbance; hit rate 1.2% among 360,000; inhibition, % at 4.8 µM; in the data active means inhibition above about 30%;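 further: 0% = DMSO wells and 100% = wells lacking the enzyme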
Mtb FBA inh = inhibits M. tuberculosis FBA enzyme; purified M. tuberculosis FBA, fluorescence read-out; inhibition, % at 1 µM; hit rate 2.3% among 360,000; AID 588726;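 further: 0% = vehicle and 100% = reference inhibitor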
Rv3671c protease = inhibits the M. tuberculosis serine protease Rv3671c; P9WHR9; inhibition, % at 5.96 µM; hit rate 0.048% among 320,000; in the data active means inhibition above about 38%;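 further: extracellular domain of Rv3671c used as enzyme; 0% = enzyme with DMSO and 100% = no enzyme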
Mtb bLac sens = beta-lactam sensitization of Mtb H37Rv | M. tuberculosis H37Rv growth with meropenem, percent inhibition | inhibition, % at 25 µM | hit rate 0.27% among 330,000; call rule not given here;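 further: growth measured after seven days incubation then overnight dye step; 0% = bacteria only wells and 100% = bacteria with antibiotic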
UGM FP inh = inhibitors of M. tuberculosis UDP-galactopyranose mutase; hit rate 0.06% among 320,000; inhibition, % at 10 µM; P9WIQ1; purified UGM, fluorescence polarization probe displacement; AID 504406; in the data active means inhibition above about 10%, passing the limit was not always enough
Target sequence (P9WIQ1 whole entry, looked up): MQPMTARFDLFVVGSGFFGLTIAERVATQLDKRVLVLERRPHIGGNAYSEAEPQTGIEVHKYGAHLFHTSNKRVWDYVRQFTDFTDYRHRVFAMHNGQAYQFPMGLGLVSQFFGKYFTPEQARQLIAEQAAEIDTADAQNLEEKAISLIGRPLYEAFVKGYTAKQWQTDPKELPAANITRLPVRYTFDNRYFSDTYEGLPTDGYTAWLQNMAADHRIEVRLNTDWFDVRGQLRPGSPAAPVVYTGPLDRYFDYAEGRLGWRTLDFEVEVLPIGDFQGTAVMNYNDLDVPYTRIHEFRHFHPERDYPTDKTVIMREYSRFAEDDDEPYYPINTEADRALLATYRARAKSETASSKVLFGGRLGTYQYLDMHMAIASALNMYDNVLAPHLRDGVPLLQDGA
RecA intein inh = inhibitors of M. tuberculosis RecA intein splicing; AID 2221; inhibition, % (test concentration not listed); cell-free RecA intein splicing, fluorescence; hit rate 0.75% among 290,000; in the data active means inhibition above about 30%;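 further: 0% = vehicle wells and 100% = reference inhibitor control wells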
Mtb FBA inh conf = confirmation of M. tuberculosis fructose-bisphosphate aldolase inhibitors | purified M. tuberculosis FBA, fluorescence read-out | inhibition, % at 1 µM | shares compounds with Mtb FBA inh | hit rate 78% among 5,600;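 further: 0% = vehicle wells and 100% = reference inhibitor wells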
GDH-TPI counter-2 = inhibits GDH-TPI coupling enzymes, flagging Mtb FBA hits | shares compounds with Mtb FBA inh | GDH-TPI coupled enzyme counterscreen, fluorescence | inhibition, % at 1 µM | hit rate 81% among 5,600; in the data active means inhibition above about 10%
Numbers without * were called inactive. Unless noted, no stated cut-off is given here; in the data, active means inhibition above about 27%; inactive means the rest.

`Cc1ccccc1NC(=O)/C(=C\c1cccs1)NC(=O)c1ccccc1` gave GDH-TPI counter-1 26, Mtb FBA inh 0, Rv3671c protease 2, Mtb bLac sens -2 and UGM FP inh 1.
`CCCC(CCC)C(=O)Nc1ccc2c(c1)N(C(=O)CN1CCN(C)CC1)c1ccccc1CC2` gave GDH-TPI counter-1 -5, Mtb FBA inh -1, Rv3671c protease -5, Mtb bLac sens -3, UGM FP inh -3 and RecA intein inh -3.
For CCN(CC)S(=O)(=O)c1ccc(C(=O)NC2CN3CCC2CC3)cc1 (configuration not stated) the results were GDH-TPI counter-1 9, Mtb FBA inh 1, Rv3671c protease -4, Mtb bLac sens -9, UGM FP inh -1 and RecA intein inh -2.
`COc1cccc(/C=N/NC(=O)c2nnn(-c3nonc3N)c2C(C)C)c1` gave GDH-TPI counter-1 11, Mtb FBA inh 5, Rv3671c protease 2, Mtb bLac sens -1, UGM FP inh -1 and RecA intein inh -2.
Cc1cc2cc(C#N)c(NCCNC(=S)NCCCN3CCOCC3)nc2cc1C was read as GDH-TPI counter-1 11, Mtb FBA inh 40*, Rv3671c protease -3, Mtb bLac sens 1, UGM FP inh 0, RecA intein inh -40, Mtb FBA inh conf active and GDH-TPI counter-2 active.
Cc1ccc(N=C2NC(=O)CC(C(=O)Nc3ccc4c(c3)OCO4)S2)cc1 (configuration not stated) was read as GDH-TPI counter-1 -6, Mtb FBA inh 1, Rv3671c protease -3, Mtb bLac sens 0, UGM FP inh 1 and RecA intein inh -1.
C/C(=N\NC(=O)C(=O)Nc1ccc(C)c(Cl)c1)c1ccncc1 was read as GDH-TPI counter-1 -4, Mtb FBA inh 1, Rv3671c protease 1, Mtb bLac sens -4, UGM FP inh -3 and RecA intein inh -1.
NS(=O)(=O)c1ccc(CNC(=O)c2ccncc2)cc1 was read as GDH-TPI counter-1 -5, Mtb FBA inh 2, Rv3671c protease -6, Mtb bLac sens 6, UGM FP inh 0 and RecA intein inh -4.
O=C(COc1ccc2ccc(=O)oc2c1)N1CCC(C(=O)O)(c2ccccc2)CC1 was read as GDH-TPI counter-1 1, Mtb FBA inh 27*, Rv3671c protease 1, Mtb bLac sens -6, UGM FP inh -4, RecA intein inh 20, Mtb FBA inh conf active and GDH-TPI counter-2 active.
For COC(=O)c1ccc2cc(C)cc(C)c2n1 the results were Mtb FBA inh 59*, Mtb FBA inh conf 12 and GDH-TPI counter-2 15*.
Screening Fc1ccc(OCc2nn[nH]n2)c(F)c1 returned GDH-TPI counter-1 1, Mtb FBA inh 2, Rv3671c protease 8, Mtb bLac sens 4, UGM FP inh 0 and RecA intein inh 2.
For FC(F)(F)c1cccc(-c2ccn3ncnc3n2)c1 the results were GDH-TPI counter-1 0, Mtb FBA inh 33*, Rv3671c protease 19, Mtb bLac sens 1, UGM FP inh -1, RecA intein inh -1, Mtb FBA inh conf -12 and GDH-TPI counter-2 -6.
Cc1cc(NC(=O)c2cc(-c3ccc(C)s3)nc3ccccc23)no1 was read as GDH-TPI counter-1 11, Mtb FBA inh 29*, Rv3671c protease -7, Mtb bLac sens -3, UGM FP inh 2, RecA intein inh -1, Mtb FBA inh conf active and GDH-TPI counter-2 180*.
Screening Cn1cc(C(=O)N2CCN(C(=O)c3ccco3)CC2)c2c3ccccc3n(C)c2c1=O returned GDH-TPI counter-1 15, Mtb FBA inh 37*, Rv3671c protease -12, Mtb bLac sens -6, UGM FP inh -1, RecA intein inh -3, Mtb FBA inh conf -2 and GDH-TPI counter-2 -3.
Screening Cc1ccc(CS(=O)(=O)Cc2ccc(C(=O)NCCc3ccccc3)o2)cc1 returned GDH-TPI counter-1 0, Mtb FBA inh -3, Rv3671c protease -5, Mtb bLac sens 7, UGM FP inh 0 and RecA intein inh -2.
Screening CCN(CC)c1nc2cc(OC)ccc2cc1C#N returned GDH-TPI counter-1 17, Mtb FBA inh 32*, Rv3671c protease -5, Mtb bLac sens -2, UGM FP inh 3, RecA intein inh -21, Mtb FBA inh conf 50* and GDH-TPI counter-2 35*.
COc1ccc(C(=O)n2cnnc2N)cc1 was read as GDH-TPI counter-1 0, Mtb FBA inh 3, Rv3671c protease 2, Mtb bLac sens -7, UGM FP inh 0 and RecA intein inh 5.
CC1(C)CC(=O)C(C(C#Cc2ccccc2)C2=C(O)CC(C)(C)CC2=O)=C(O)C1 was read as GDH-TPI counter-1 11, Mtb FBA inh 2, Rv3671c protease 6, Mtb bLac sens 4, UGM FP inh 1 and RecA intein inh 1.
For CC1CCCN(C(=O)C2CCN(c3ncnc4c3nc3n4CCCCC3)CC2)C1 (configuration not stated) the results were GDH-TPI counter-1 1, Mtb FBA inh 6, Rv3671c protease -6, UGM FP inh -1 and RecA intein inh -4.
For COCCNC(=O)CSc1ccc(-c2nc3ccccc3[nH]2)cn1 the results were GDH-TPI counter-1 31*, Mtb FBA inh 31*, Rv3671c protease -4, Mtb bLac sens 5, UGM FP inh 2, RecA intein inh 0, Mtb FBA inh conf 2 and GDH-TPI counter-2 -4.
COC(=O)N=Nc1c(O)[nH]c2ccc(Br)cc12 was read as GDH-TPI counter-1 27, Mtb FBA inh -7, Rv3671c protease 8, Mtb bLac sens -2, UGM FP inh 1 and RecA intein inh 1.
For CC1=C(C(=O)Nc2ccccc2C(=O)NC2CCC(C)CC2)SCCO1 (configuration not stated) the results were GDH-TPI counter-1 -4, Mtb FBA inh 37*, Rv3671c protease -2, Mtb bLac sens -4, UGM FP inh -2, RecA intein inh -1, Mtb FBA inh conf 20 and GDH-TPI counter-2 17*.
`Cc1nnc(C)n1N1C(=O)c2cccc3cccc(c23)C1=O` gave GDH-TPI counter-1 24, Mtb FBA inh 62*, Rv3671c protease 10, Mtb bLac sens -5, UGM FP inh -1, RecA intein inh -1, Mtb FBA inh conf 17 and GDH-TPI counter-2 10*.
COC(=O)C1(C)CCc2c(ccc3ccccc23)C1=O (configuration not stated) was read as Mtb FBA inh 35*, Mtb FBA inh conf 56* and GDH-TPI counter-2 47*.
Screening COC(=O)C1=CN(Cc2ccc(C)cc2)C=C(C(=O)OC)C1c1ccc(F)c(F)c1 returned GDH-TPI counter-1 -4, Mtb FBA inh 3, Rv3671c protease 2, Mtb bLac sens 4, UGM FP inh 0 and RecA intein inh -36.
CN1CCN(CC(=O)Nc2cc(N3CCOCC3)ccc2[N+](=O)[O-])CC1 was read as GDH-TPI counter-1 8, Mtb FBA inh -21, Rv3671c protease -10, Mtb bLac sens 9, UGM FP inh 2 and RecA intein inh 2.
